# From PubChem BioAssay (NCI)
# Compounds without any hit were thinned out: in the full panel of roughly 79,000, 15% have a hit. A number with no mark means an inactive call. The source made the active and inactive calls. Cut-off read from the data, not from the text of the source: active = growth inhibition above about 70%; inactive = the rest.
# Key:
# [1] = NCI Yeast Anticancer Drug Screen. Data for the rad52 strain (AID 147);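 note: 0% = growth of vehicle-treated control cultures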; settings: S. cerevisiae rad52 mutant growth inhibition, stronger effect = higher value
# Procedure, shortened: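 Here a repair-compromised yeast strain receives each compound; its growth is then quantified and normalised to vehicle-only controls.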
# [2] = NCI Yeast Anticancer Drug Screen. Data for the rad50EPP+ strain (AID 151);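 note: 0% = growth of vehicle-treated control cultures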; settings: S. cerevisiae rad50 mutant strain, stronger effect = higher value
# Procedure, shortened: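 Read-out is yeast growth inhibition relative to vehicle; cells used were the rad50EPP+ strain.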
# [3] = NCI Yeast Anticancer Drug Screen. Data for the mgt1 strain (AID 153); settings: S. cerevisiae mgt1 mutant growth inhibition, stronger effect = higher value
# Procedure, shortened: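 Measured: inhibition of mgt1 yeast growth by compound, normalized to vehicle-treated cultures.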
# [4] = NCI Yeast Anticancer Drug Screen. Data for the rad50 strain (AID 155);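 note: 0% = growth of vehicle-only cultures of the same strain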; settings: S. cerevisiae rad50 strain growth inhibition, stronger effect = higher value
# Procedure, shortened: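 Genetically altered yeast (DNA repair pathway); compound treatment; growth inhibition vs vehicle ctrl.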
# [5] = NCI Yeast Anticancer Drug Screen. Data for the mec2-1 strain (AID 157); settings: S. cerevisiae mec2-1 strain, stronger effect = higher value
# Procedure, shortened: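 Using mec2-1 yeast: add compound, measure growth, express inhibition versus vehicle-treated cultures.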
# [6] = NCI Yeast Anticancer Drug Screen. Data for the rad14 strain (AID 159);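 note: 0% = growth of vehicle-treated control cultures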; settings: S. cerevisiae rad14 strain growth inhibition, stronger effect = higher value
# Procedure, shortened: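 Test compounds were applied to a repair-deficient yeast strain. Its growth was then compared with that of cultures given vehicle alone, and inhibition was expressed relative to those controls.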
# [7] = NCI Yeast Anticancer Drug Screen. Data for the sgs1 mgt1 strain (AID 161);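 note: 0% = growth of cultures given vehicle only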; settings: S. cerevisiae sgs1 mgt1 strain, stronger effect = higher value
# Procedure, shortened: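 Yeast cells carrying a defined DNA-repair defect were exposed to test compounds. Growth inhibition was measured relative to vehicle-treated controls.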
# [8] = NCI Yeast Anticancer Drug Screen. Data for the CLN2oe strain (AID 163);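 note: 0% = growth of vehicle-only control cultures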; settings: S. cerevisiae CLN2oe strain, stronger effect = higher value
# Procedure, shortened: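 Whole-cell yeast growth assay. A strain engineered for altered cell-cycle control received compound, and inhibition relative to vehicle-treated cultures was recorded.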
# [9] = NCI Yeast Anticancer Drug Screen. Data for the cln2 rad14 strain (AID 165);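 note: 0% = growth equal to vehicle treated cultures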; settings: S. cerevisiae cln2 rad14 strain, stronger effect = higher value
# Procedure, shortened: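 Yeast strain cln2 rad14, bearing defects in cell cycle control and DNA repair, serves as the test system; values reflect growth inhibition compared with vehicle.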
# [10] = NCI Yeast Anticancer Drug Screen. Data for the bub3 strain (AID 167); settings: S. cerevisiae bub3 mutant strain, stronger effect = higher value
# Procedure, shortened: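 Yeast carrying a defined mutation is treated with each compound, and growth is compared with that of vehicle-exposed cells to give inhibition.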
# [11] = NCI Yeast Anticancer Drug Screen. Data for the wt2 strain (AID 169);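 note: 0% = growth of vehicle-treated yeast cultures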; settings: S. cerevisiae wt2 strain growth inhibition, stronger effect = higher value
# Procedure, shortened: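 Treated yeast vs. vehicle-treated yeast: growth inhibition determined.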
# [12] = NCI Yeast Anticancer Drug Screen. Data for the sgs1 strain (AID 173);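 note: 0% = growth of vehicle-only control cultures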; settings: S. cerevisiae sgs1 mutant, stronger effect = higher value
# Procedure, shortened: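 A genetically defined yeast mutant is incubated with the test compound, and its growth is compared to that of the same strain given vehicle.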
# [13] = NCI Yeast Anticancer Drug Screen. Data for the mlh1 rad18 strain (AID 175); settings: S. cerevisiae mlh1 rad18 strain growth inhibition, stronger effect = higher value
# Procedure, shortened: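 Steps: expose repair-defective yeast to compound; measure growth; express inhibition against vehicle-treated controls.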
# [14] = NCI Yeast Anticancer Drug Screen. Data for the rad18 strain (AID 177); settings: S. cerevisiae rad18 mutant growth inhibition, stronger effect = higher value
# Procedure, shortened: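 Measured value is growth inhibition of a yeast strain bearing a DNA repair alteration, referenced to vehicle-treated cells.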
# [15] = NCI Yeast Anticancer Drug Screen. Data for the wt1 strain (AID 149);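 note: 0% = growth of vehicle-treated wt1 cultures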; settings: S. cerevisiae wt1 strain (SPY 50644) growth inhibition, stronger effect = higher value
# Procedure, shortened: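 wt1 yeast, compound-treated; % growth inhibition vs vehicle control.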
# [16] = NCI Yeast Anticancer Drug Screen. Data for the mlh1 strain (AID 171);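 note: 0% = growth of vehicle-treated control cultures of the same strain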; settings: S. cerevisiae mlh1 strain growth inhibition, stronger effect = higher value
# Procedure, shortened: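 A yeast strain with a defined genetic lesion serves as the test organism. Cultures receive compound or vehicle, and growth is measured.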
# [17] = at 5.0 µM (retest, dose inferred, filed as 0.5)
# [18] = at 50.0 µM (retest, dose inferred, filed as 5.0)
compound,measurement,setting,value
Cc1ccc(CCC2=CCCc3c2ccc2ccccc32)cc1,growth inhibition,[1]; at 1.2 µM,-1%
same,growth inhibition,[1]; at 3.7 µM,-3%
same,growth inhibition,[1]; at 11.0 µM,0%
same,growth inhibition,[1]; at 33.0 µM,1%
same,growth inhibition,[1]; at 100.0 µM,0%
same,growth inhibition,[2]; at 1.2 µM,-3%
same,growth inhibition,[2]; at 3.7 µM,5%
same,growth inhibition,[2]; at 11.0 µM,13%
same,growth inhibition,[2]; at 33.0 µM,40%
same,growth inhibition,[2]; at 100.0 µM,58%
same,growth inhibition,[3]; at 1.2 µM,-4%
same,growth inhibition,[3]; at 3.7 µM,-3%
same,growth inhibition,[3]; at 11.0 µM,-3%
same,growth inhibition,[3]; at 33.0 µM,-8%
same,growth inhibition,[3]; at 100.0 µM,-39%
same,growth inhibition,[4]; at 1.2 µM,-1%
same,growth inhibition,[4]; at 3.7 µM,-2%
same,growth inhibition,[4]; [17],-7%
same,growth inhibition,[4]; at 11.0 µM,0%
same,growth inhibition,[4]; at 33.0 µM,-1%
same,growth inhibition,[4]; [18],-25%
same,growth inhibition,[4]; at 50.0 µM,11.1%
same,growth inhibition,[4]; at 100.0 µM,2%
same,growth inhibition,[5]; at 1.2 µM,-4%
same,growth inhibition,[5]; at 3.7 µM,-5%
same,growth inhibition,[5]; [17],44%
same,growth inhibition,[5]; at 11.0 µM,-5%
same,growth inhibition,[5]; at 33.0 µM,-4%
same,growth inhibition,[5]; [18],31%
same,growth inhibition,[5]; at 50.0 µM,6.45%
same,growth inhibition,[5]; at 100.0 µM,5%
same,growth inhibition,[6]; at 1.2 µM,-4%
same,growth inhibition,[6]; at 3.7 µM,-4%
same,growth inhibition,[6]; at 11.0 µM,0%
same,growth inhibition,[6]; at 33.0 µM,6%
same,growth inhibition,[6]; at 100.0 µM,13%
same,growth inhibition,[7]; [17],5%
same,growth inhibition,[7]; [18],10%
same,growth inhibition,[7]; at 50.0 µM,33%
same,growth inhibition,[8]; at 1.2 µM,-5%
same,growth inhibition,[8]; at 3.7 µM,-2%
same,growth inhibition,[8]; at 11.0 µM,-9%
same,growth inhibition,[8]; at 33.0 µM,-5%
same,growth inhibition,[8]; at 100.0 µM,9%
same,growth inhibition,[9]; [17],6%
same,growth inhibition,[9]; [18],-10%
same,growth inhibition,[9]; at 50.0 µM,16.8%
same,growth inhibition,[10]; at 1.2 µM,-4%
same,growth inhibition,[10]; at 3.7 µM,-2%
same,growth inhibition,[10]; [17],63%
same,growth inhibition,[10]; at 11.0 µM,-4%
same,growth inhibition,[10]; at 33.0 µM,5%
same,growth inhibition,[10]; [18],84% (active)
same,growth inhibition,[10]; at 50.0 µM,33.8%
same,growth inhibition,[10]; at 100.0 µM,15%
same,growth inhibition,[11]; at 1.2 µM,-3%
same,growth inhibition,[11]; at 3.7 µM,-5%
same,growth inhibition,[11]; at 11.0 µM,-5%
same,growth inhibition,[11]; at 33.0 µM,-8%
same,growth inhibition,[11]; at 100.0 µM,-8%
same,growth inhibition,[12]; at 1.2 µM,-5%
same,growth inhibition,[12]; at 3.7 µM,-4%
same,growth inhibition,[12]; at 11.0 µM,-1%
same,growth inhibition,[12]; at 33.0 µM,0%
same,growth inhibition,[12]; at 100.0 µM,3%
same,growth inhibition,[13]; [17],38%
same,growth inhibition,[13]; [18],16%
same,growth inhibition,[13]; at 50.0 µM,16.9%
same,growth inhibition,[14]; at 1.2 µM,-4%
same,growth inhibition,[14]; at 3.7 µM,-1%
same,growth inhibition,[14]; at 11.0 µM,-2%
same,growth inhibition,[14]; at 33.0 µM,-2%
same,growth inhibition,[14]; at 100.0 µM,2%
CCCCCCCCNC(=O)C1=C(C)NC(C)=C(C(=O)NCCCCCCCC)C1,growth inhibition,[15]; at 1.2 µM,2%
same,growth inhibition,[15]; at 3.7 µM,3%
same,growth inhibition,[15]; at 11.0 µM,1%
same,growth inhibition,[15]; at 33.0 µM,0%
same,growth inhibition,[15]; at 100.0 µM,3%
same,growth inhibition,[2]; at 1.2 µM,0%
same,growth inhibition,[2]; at 3.7 µM,-1%
same,growth inhibition,[2]; at 11.0 µM,2%
same,growth inhibition,[2]; at 33.0 µM,11%
same,growth inhibition,[2]; at 100.0 µM,25%
same,growth inhibition,[3]; at 1.2 µM,0%
same,growth inhibition,[3]; at 3.7 µM,0%
same,growth inhibition,[3]; at 11.0 µM,1%
same,growth inhibition,[3]; at 33.0 µM,-13%
same,growth inhibition,[3]; at 100.0 µM,4%
same,growth inhibition,[4]; at 1.2 µM,-4%
same,growth inhibition,[4]; at 3.7 µM,-13%
same,growth inhibition,[4]; [17],8%
same,growth inhibition,[4]; at 11.0 µM,-17%
same,growth inhibition,[4]; at 33.0 µM,-3%
same,growth inhibition,[4]; [18],6%
same,growth inhibition,[4]; at 50.0 µM,-29.5%
same,growth inhibition,[4]; at 100.0 µM,4%
same,growth inhibition,[5]; at 1.2 µM,0%
same,growth inhibition,[5]; at 3.7 µM,2%
same,growth inhibition,[5]; [17],-7%
same,growth inhibition,[5]; at 11.0 µM,0%
same,growth inhibition,[5]; at 33.0 µM,-4%
same,growth inhibition,[5]; [18],14%
same,growth inhibition,[5]; at 50.0 µM,-5.25%
same,growth inhibition,[5]; at 100.0 µM,7%
same,growth inhibition,[6]; at 1.2 µM,1%
same,growth inhibition,[6]; at 3.7 µM,0%
same,growth inhibition,[6]; at 11.0 µM,2%
same,growth inhibition,[6]; at 33.0 µM,4%
same,growth inhibition,[6]; at 100.0 µM,11%
same,growth inhibition,[7]; [17],-7%
same,growth inhibition,[7]; [18],4%
same,growth inhibition,[7]; at 50.0 µM,0.45%
same,growth inhibition,[8]; at 1.2 µM,4%
same,growth inhibition,[8]; at 3.7 µM,2%
same,growth inhibition,[8]; at 11.0 µM,-1%
same,growth inhibition,[8]; at 33.0 µM,0%
same,growth inhibition,[8]; at 100.0 µM,2%
same,growth inhibition,[9]; [17],42%
same,growth inhibition,[9]; [18],2%
same,growth inhibition,[9]; at 50.0 µM,35.4%
same,growth inhibition,[10]; at 1.2 µM,0%
same,growth inhibition,[10]; at 3.7 µM,0%
same,growth inhibition,[10]; [17],35%
same,growth inhibition,[10]; at 11.0 µM,0%
same,growth inhibition,[10]; at 33.0 µM,0%
same,growth inhibition,[10]; [18],-4%
same,growth inhibition,[10]; at 50.0 µM,-6.55%
same,growth inhibition,[10]; at 100.0 µM,2%
same,growth inhibition,[11]; at 1.2 µM,1%
same,growth inhibition,[11]; at 3.7 µM,1%
same,growth inhibition,[11]; at 11.0 µM,0%
same,growth inhibition,[11]; at 33.0 µM,1%
same,growth inhibition,[11]; at 100.0 µM,2%
same,growth inhibition,[16]; at 1.2 µM,0%
same,growth inhibition,[16]; at 3.7 µM,2%
same,growth inhibition,[16]; at 11.0 µM,0%
same,growth inhibition,[16]; at 33.0 µM,2%
same,growth inhibition,[16]; at 100.0 µM,8%
same,growth inhibition,[12]; at 1.2 µM,2%
same,growth inhibition,[12]; at 3.7 µM,3%
same,growth inhibition,[12]; at 11.0 µM,-3%
same,growth inhibition,[12]; at 33.0 µM,3%
same,growth inhibition,[12]; at 100.0 µM,14%
same,growth inhibition,[13]; [17],8%
same,growth inhibition,[13]; [18],-5%
same,growth inhibition,[13]; at 50.0 µM,-23.8%
same,growth inhibition,[14]; at 1.2 µM,-1%
same,growth inhibition,[14]; at 3.7 µM,-2%
same,growth inhibition,[14]; at 11.0 µM,-4%
same,growth inhibition,[14]; at 33.0 µM,-8%
same,growth inhibition,[14]; at 100.0 µM,2%
